Measured values published in the supplement of paper PMC13380429.

Experiments:
[1] = tested on: Vero E6 infected with SARS-CoV-2; test: morphology score (similarity to uninfected cells); higher = more like uninfected cells; details: 24 h
[2] = tested on: Vero E6 infected with SARS-CoV-2; test: SARS-CoV-2 infection rate relative to infected DMSO; higher = more infection, active = 60 or less; details: 24 h

SMILES	morphology score [1]	SARS-CoV-2 infection rate [2]
CNCc1ccc(C)c(NC(=O)c2ccc(Nc3nc(-c4ccccc4)c4ccccc4n3)cc2)c1 (0.833333 µM)	0.213	98% (inactive)
COc1cc(OC)c(/C=C/S(=O)(=O)Cc2ccc(OC)c(OP(=O)(O)O)c2)c(OC)c1 [briciclib] (0.833333 µM)	-0.0884	92% (inactive)
CC(C)(C)NC[C@H](O)COc1cccc2c1CCCC2=O [levobunolol] (10 µM)	0.0302	108% (inactive)
C[N+]12CCCCC1CCC(=C(c1cccs1)c1cccs1)C2 (stereo unspecified) [tiquizium] (10 µM)	0.138	93.5% (inactive)
N=C1NC(=O)/C(=C/c2ccc(O)cc2)S1 [mirin] (10 µM)	-0.0277	112% (inactive)
CCNCc1cc(C(C)(C)C)c(O)c(C(C)(C)C)c1 (10 µM)	0.195	99% (inactive)
C=CC1=C(C)c2cc3[nH]c(cc4nc(cc5[nH]c(cc1n2)c(C)c5CCC(=O)O)C(CCC(=O)O)=C4C)c(C)c3C=C [protoporphyrin-IX] (10 µM)	-0.0298	115% (inactive)
O=C(Nc1ccccc1)c1cc([N+](=O)[O-])ccc1Cl (10 µM)	0.103	94.5% (inactive)
